Assay outcomes as filed in PubChem BioAssay.
Hits are enriched below; roughly 11% of the tested compounds scored in any of these assays.
HttQ103 aggreg – qHTS Multiplex Assay to Identify Dual Action Probes in a Cell Model of Huntington: Aggregate Formation (GFP); PC12 HttQ103-GFP aggregates, Acumen cytometry, 40 h; actives 1.1% (n = 220,000); AID 1688, 2009; Potency, µM (top dose mostly 46.1 µM), for inactives: top-dose activity change, negative = inhibition, usual class: inhibitors; further: potency means the concentration at half of the fitted maximal effect; on the % scale 0 is the no-effect control and ±100 the full control effect; nearly all actives have a fitted effect of over 60% in size
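Multiplexed with ATP-based cell death, this channel scores GFP aggregates in PC12 cells expressing inducible HTTex1-Q103-GFP. Induction used 100 nM tebufenozide; compounds were tested in concentration series.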
HTT ATP protect – qHTS Multiplex Assay to Identify Dual Action Probes in a Cell Model of Huntington: Cytoprotection (ATP); PC12 HTT-Q103 induced, cytoprotection, ATP luminescence, 40 h; Potency, µM (top dose mostly 56.4 µM), without a hit: cytoprotection (ATP increase), hits mostly activators; actives 0.14% (n = 230,000); AID 1471, 2008; further: potency means the concentration at half of the fitted maximal effect; % of control where 0% means no effect; nearly all actives have a fitted effect of over 45% in size
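Readout: ATPlite luminescence (ATP level). Model: stable PC12, inducible Htt exon1 Q103-GFP. Inducer: tebufenozide, 100 nM final. Compounds: dose series. No G418 in medium.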
PNC inhibitor – High Content Assay for Compounds that inhibit the Assembly of the Perinucleolar Compartment. AID 2417, 2010. actives 3.1% (n = 140,000). PC3M PTB-GFP, PNC prevalence imaging, 16 h; active compounds read low. activity change (PNC), negative = inhibition, % at 10 µM;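 active means readout at or below -70, meaning at least 70% loss of cells showing the perinucleolar compartment, a nuclear body marking cancer cells; inconclusive means readout between -30 and a set limit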;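 further: plate controls were DMSO wells for no effect and camptothecin positive control wells for full effect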
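Read-out is percentage of cells bearing a perinucleolar compartment, from automated 20x imaging of fixed, Hoechst-stained PC3M PTB-GFP cells. Cells were seeded 4 h, then exposed 16 h to compound (23 nl of library stock) in duplicate plates.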
HPGD inh – qHTS Assay for Inhibitors of HPGD (15-Hydroxyprostaglandin Dehydrogenase); actives 4.3% (n = 150,000); 15-hydroxyprostaglandin dehydrogenase [NAD(+)] (Homo sapiens), P15428; Potency, µM, without a hit: at the top dose activity change, negative = inhibition, most hits filed as inhibitors; purified HPGD, NADH fluorescence kinetic, PGE2 substrate; active means well fitted inhibition curve with a large enough effect, not every such curve was filed as active; inconclusive means small, poorly fitted or top-dose-only effect, or another doubt; inactive means no such curve, though single readings can be large or run the other way; further: potency means the concentration at half of the fitted maximal effect; on the % scale 0 is the no-effect control and ±100 the full control effect
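20 nM HPGD preincubated 15 min at room temperature with compound in 50 mM Tris-HCl pH 8, 0.01% Tween 20. Started with 1 mM NAD+ and 30 uM prostaglandin E2; NADH fluorescence (360/450 nm) read 5 times over 30-s intervals, last minus first.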
CBFb RUNX1 block – qHTS Assay for Compounds Blocking the Interaction Between CBF-beta and RUNX1 for the Treatment of Acute Myeloid Leukemia. Potency, µM (series often up to 59.8 µM), without a hit: top-dose activity, negative = inhibition, usual class: inhibitors. Runt-related transcription factor 1 (Homo sapiens) + Core-binding factor subunit beta …. AlphaScreen CBFb-His/RUNX1-biotin binding, biochemical. 230,000 tested, under 10 active; further: % of control where 0% means no effect
Target sequence (Q01196 whole entry, looked up): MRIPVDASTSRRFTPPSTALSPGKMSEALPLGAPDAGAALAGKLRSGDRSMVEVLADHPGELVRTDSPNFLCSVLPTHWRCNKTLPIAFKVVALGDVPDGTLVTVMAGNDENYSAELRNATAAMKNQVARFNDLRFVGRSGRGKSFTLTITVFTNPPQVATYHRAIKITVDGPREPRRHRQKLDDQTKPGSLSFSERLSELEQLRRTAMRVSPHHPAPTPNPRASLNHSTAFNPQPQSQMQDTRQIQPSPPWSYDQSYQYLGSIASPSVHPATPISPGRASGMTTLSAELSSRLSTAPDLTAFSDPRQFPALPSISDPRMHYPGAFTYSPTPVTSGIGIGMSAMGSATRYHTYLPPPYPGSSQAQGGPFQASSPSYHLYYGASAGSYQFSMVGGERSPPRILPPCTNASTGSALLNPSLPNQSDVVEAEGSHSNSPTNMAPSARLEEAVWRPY
Target sequence (Q13951 whole entry, looked up): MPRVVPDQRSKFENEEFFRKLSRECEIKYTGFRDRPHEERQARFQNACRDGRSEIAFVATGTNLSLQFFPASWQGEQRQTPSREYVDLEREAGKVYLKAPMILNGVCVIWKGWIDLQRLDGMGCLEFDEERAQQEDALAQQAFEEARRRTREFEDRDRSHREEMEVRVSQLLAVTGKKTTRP
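CBFb-His/RUNX1-biotin, 30 nM each, preincubated 20 min RT; compound 15 min RT; Ni + streptavidin beads 50 ng each, 90 min RT; AlphaScreen read.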
ALDH1A1 inh – qHTS Assay for Inhibitors of Aldehyde Dehydrogenase 1 (ALDH1A1) | actives 7.3% (n = 220,000) | Potency, µM (top dose mostly 75.3 µM), inactives show at the highest dose activity, negative = inhibition, actives largely listed as inhibitors | Purified ALDH1A1, NADH fluorescence, propionaldehyde substrate; active means well fitted inhibition curve with a large enough effect, not every such curve was filed as active; inconclusive means small, poorly fitted or top-dose-only effect, or another doubt; inactive means no such curve, though single readings can be large or run the other way;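 further: potency means the concentration at half of the fitted maximal effect; plate controls were no enzyme wells and a reference inhibitor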
Numbers without * were called inactive; ? = inconclusive; . = not tested or not shown; [ ] = another dose, or the depositor's remark. Unless noted, the call rests on the fitted dose curve; in most records, active means well fitted curve in the direction sought with a large enough effect; inconclusive means small, poorly fitted or top-dose-only effect, or another doubt; inactive means no such curve, though single readings can be large; an effect the other way counts as inactive or inconclusive.

SMILES | HttQ103 aggreg | HTT ATP protect | PNC inhibitor | HPGD inh | CBFb RUNX1 block | ALDH1A1 inh
O=c1oc2cc(Oc3c([N+](=O)[O-])cc(C(F)(F)F)cc3[N+](=O)[O-])ccc2c2c1CCCC2 | -18% | -15% | 46 | ? | -5% | ?
O=C(CSc1nc2ccccc2s1)CSc1nc2ccccc2s1 | 31% | -1% | -5 | -14% | -14% | -5%
N#C/C(=C\c1cc(Cl)ccc1O)C(=O)NC1CCCCC1 | 5% | ? | 6 | -10% | 3% | -12%
Cc1ccccc1OCc1nc2ccccc2c(=O)n1/N=C/c1c[nH]c2ccccc12 | -1% | -6%[10 µM] | -123* | -3% | 2% | 1%
S=C(Nc1ccc(Cl)cc1)NC1CCN(Cc2ccccc2)CC1 | 18% | 18%[10 µM] | -21 | -4% | 8% | 4µM*
C=C1CC2C(=O)N(Cc3cc(OC)ccc3OC)C(C(=O)OCC)C1N2C (configuration not stated) | . | . | . | . | 24% | .
COc1ccc2nc(NC(=O)Nc3ccccc3)sc2c1 | 6% | -230% | 2 | -11% | -2% | -2%
O=C(N/N=C/c1ccc(O)cc1)c1cccc(C(F)(F)F)c1 | 9% | -6%[10 µM] | 1 | -7% | 7% | -2%
NC1=NC2C(N=C(Br)N2[C@@H]2O[C@H]3COP(=O)(O)O[C@@H]3[C@@H]2O)C(=O)N1 (some centres not stated) | . | 24% | . | . | 25% | 9%
OCc1ccc(O)c2ncccc12 | 10µM* | -62% | 79 | -6% | . | -4%
Cc1nc(N2CCN(C(=O)c3ccco3)CC2)c2c3c(sc2n1)CC(C)CC3 (configuration not stated) | 0%[9.22 µM] | -14%[10 µM] | . | . | -12% | 13µM*
CN(Cc1ccccc1)C(=O)c1nc2ccccn2c1CN1CCC(N2CCOCC2)CC1 | 6%[9.22 µM] | 3%[10 µM] | . | . | 11% | .
O=[N+]([O-])c1nn(-c2ccc3c(c2)OCCO3)n(O)c1=NC1CCCC1 | 15% | 6% | ? | -16% | -10% | ?
COC(=O)CC[C@@H](C)C1CC[C@H]2[C@H]3CC[C@H]4C[C@@H]5CCC4(C)[C@@]3(O5)[C@@H](Br)[C@@H](Br)[C@@]12C (some centres not stated) | . | . | . | -4% | . | 20%[13.5 µM]
O=C(O)[C@H]1C(=CCO)O[C@H]2CC(=O)N12 | -1% | -43% | . | -20% | -11% | ?
Cc1cccc(NC(=O)c2ccc(CN3CCc4ccccc4C3)cc2)c1C | -3% | -7% | . | . | 2% | 0%
COc1cccc(-c2cc(C(=O)O)no2)c1 | 12% | -10% | -1 | 5.6µM* | -3% | 0.56µM*
CCOc1cc(/C=N/NS(=O)(=O)c2ccccc2)ccc1OS(=O)(=O)c1ccc(C)cc1 | -5% | -13% | -14 | -13% | -4% | 8.9µM*
CCOC(=O)N1CCN(S(=O)(=O)c2cc([N+](=O)[O-])c(C)cc2C)CC1 | 8%[9.22 µM] | 14%[10 µM] | . | . | 2% | 1%
CC(C)(C)c1ccc(S(=O)(=O)N2CCCCC2C(=O)NCc2ccccn2)cc1 (configuration not stated) | ? | -7% | ? | -14% | -8% | 4µM*
Cc1ccc2nc(-c3ccc(N)cc3)sc2c1S(=O)(=O)O | . | -181% | . | ? | ? | ?
Cc1ccccc1C(=O)N1CCN(c2ccc([N+](=O)[O-])c(NCc3cccnc3)c2)CC1 | -5% | 17%[10 µM] | 43 | -13% | -4% | 16µM*
COc1ccc2c(C(=O)CN3CCSCC3)c[nH]c2c1 | 12%[9.22 µM] | 2%[10 µM] | . | . | 0% | 28µM*
COc1cc2c(cc1OC)C(C)N(C(=O)c1ccc(Br)o1)CC2 (configuration not stated) | ? | 6%[10 µM] | -6 | -8% | 0% | 5%
CN(c1ccccc1)S(=O)(=O)c1cccc(C(=O)Nc2ccc3c(c2)CCC3)c1 | 2% | 4%[10 µM] | ? | -24% | -1% | 10µM*
SMILES | HttQ103 aggreg | HTT ATP protect | PNC inhibitor | HPGD inh | CBFb RUNX1 block | ALDH1A1 inh
COc1cccc(-c2cc(C(F)(F)F)nc(NCc3ccco3)n2)c1 | ? | . | -100* | -29% | 12% | -1%
Cc1ccc(SCC(c2ccccc2)N2CCN(C)CCC2=O)cc1 (configuration not stated) | . | . | . | . | -16% | .
CCn1nc(C)c(NS(=O)(=O)c2ccccc2)c1C | -16% | 7% | -105* | -8% | -1% | -5%
O=c1c(-c2cc(F)cc(F)c2)nc2cnc(N3CCOCC3)nc2n1C[C@H]1CCCO1 | . | 7% | . | . | . | ?
CNCC(=O)NC(CCCN=C(N)N)C(=O)NC(C(=O)NC(Cc1ccc(O)cc1)C(=O)NC(C(=O)NC(Cc1cnc[nH]1)C(=O)N1CCCC1C(=O)NC(C)C(=O)O)C(C)C)C(C)C (configuration not stated) | 15% | 24% | . | . | . | .
O=C1OC(C2=CCCCC2)=NC12CC2 | . | 1%[10 µM] | . | . | 15%[13.1 µM] | ?
O=C(/C=C/c1ccco1)NCc1ccc(F)cc1 | 8% | -36% | . | . | -14% | 18µM*
CC1CC(C)CN(C(=O)/C(=C\c2ccccc2)c2ccccc2)C1 (configuration not stated) | -6% | 19%[10 µM] | 10 | 11µM* | 9% | -9%
O=C(O)CC1(CC(=O)NCc2cc(F)cc3c2OCOC3)CCCCC1 | 7%[9.22 µM] | -6%[10 µM] | . | . | -5% | 10µM*
COC(=O)C1C2C=CC(C3CC23)C1C(=O)OCC(=O)c1ccc(OC)cc1 (configuration not stated) | ? | -4% | 16 | 28µM* | 4% | 6.3µM*
Cc1cc(C)nc(SCC(=O)N/N=C/c2cc(C)n(-c3ccccc3C)c2C)n1 | ? | . | 8 | -14% | -4% | 10µM*
CCOC(=O)c1c(C)[nH]c(C2=NNC(=NC3CC3)SC2)c1C | 19% | -16%[10 µM] | . | . | -17% | 18µM*
C=CCCCCCCCCC(=O)OC | 10% | 11% | . | . | . | .
CC1(OC(=O)c2ccco2)C(=O)C2=COC(C3CC3)=CC2=C(Br)C1=O (configuration not stated) | . | 4% | . | -7% | -4% | -10%
Cc1ccc(CCNC(=O)C23CN(Cc4ccccc4)CC2C(c2ccc([N+](=O)[O-])cc2)=NO3)cc1 (configuration not stated) | -11% | -14% | ? | -14% | -3% | 14µM*
